# Measured values: PubChem BioAssay AID651815 (National Center for Advancing Translational Sciences (NCATS), 2012)
# Hit rate of the full screen: of about 2,100 compounds, about 1,100 (52%) were called active. Another 29% or so got no clear call; they are omitted. Calls come from the whole dose curve; as a rule, active = well fitted inhibition curve with a large enough effect; inconclusive = small, poorly fitted or top-dose-only effect; inactive = no such curve, though single readings can be large or run the other way. The set was probably picked from earlier hits. The list shows a part of the results.
# Target: DNA dC->dU-editing enzyme APOBEC-3F (Homo sapiens) (UniProt Q8IUX4)
# Sequence (Q8IUX4 whole entry, looked up): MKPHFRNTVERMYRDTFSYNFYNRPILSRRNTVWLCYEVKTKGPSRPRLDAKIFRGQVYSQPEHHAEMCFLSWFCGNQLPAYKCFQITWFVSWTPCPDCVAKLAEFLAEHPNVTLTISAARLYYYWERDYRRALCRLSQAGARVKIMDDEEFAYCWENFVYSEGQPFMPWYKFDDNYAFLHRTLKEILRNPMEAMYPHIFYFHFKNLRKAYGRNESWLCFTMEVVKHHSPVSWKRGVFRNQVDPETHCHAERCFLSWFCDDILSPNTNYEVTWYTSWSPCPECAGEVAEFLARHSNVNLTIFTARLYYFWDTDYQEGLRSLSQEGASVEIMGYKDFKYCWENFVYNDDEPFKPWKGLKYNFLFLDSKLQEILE
# Assay: qHTS for inhibitors of Vif-A3F interactions: Cherry picks counterscreen; note: nearly all actives have a fitted effect of over 65% in size
# Details: HeLa A3F-eYFP/Vif cells, eYFP fluorescence, 24 h; series mostly up to 46.1 µM
# Excerpt: The recent discovery and characterization of host restriction factors, which provide a potent defense to invading retroviruses, has provided new targets for antiviral drug development. APOBEC3G (A3G) and APOBEC3F (A3F) are potent cytidine deaminases that block HIV-1 replication; HIV-1 expresses the Vif protein, which counteracts A3G and A3F by binding to them and inducing their proteasomal degradation. The Vif-A3G and Vif-A3F interactions provide two potential targets for development of small molecules which can interfere with the ability of Vif to degrade A3G or A3F. […] To identify inhibitors that can interfere with Vif mediated degradation of A3G and A3F, we have developed Hela cell lines that stably express A3G or A3F tagged with eYFP at the C-terminal end (A3G-eYFP or A3F-eYFP, respectively) and Vif. In the absence of an inhibitor, Vif induces degradation of A3G-eYFP and A3F-eYFP, and the cells are not fluorescent. In the presence of an inhibitor, it is expected that Vif will be unable to degrade A3G-eYFP and/or A3F-eYFP, resulting in an increase in yellow fluorescence. In this counterscreen assay, Vif A3F was screened against the cherry picks ordered from the MLSMR. NIH Chemical Genomics Center [NCGC] NIH Molecular Libraries Probe Centers Network [MLPCN] MLPCN Grant: MH093245 Assay Submitter (PI): Vinay Pathak, National Cancer Institute
# A3F-Vif cells were harvested from T225 flask and resuspended in phenol free OPTI-MEM medium with 5% FBS. Then 5 uL of 140,000 cells/mL resuspended cells was dispensed into each well of low base Aurora COC 1,536-well plates (black walled, clear bottom) using a Multidrop Combi dispenser. After overnight culture at 37 deg C with 5% CO2, a total of 23 nL of compounds at 5 selected concentrations from the NPC or positive control (2 mM stock of MG132) in DMSO was transferred to each well of the assay plate using a pintool (Kalypsys, San Diego, CA), and the plates were further incubated at 37 deg C with 5% CO2 for 24 hours. After that, the plates were measured on Acumen Explorer (TTP Lab Tech). The fluorescence was detected by 488 nm/Ex and […].
# Potency is the fitted concentration of half-maximal effect.
row,Compound,Potency
1,CC(C)Cn1c(N)c(C(=O)COC(=O)c2ccc([N+](=O)[O-])o2)c(=O)n(C)c1=O,inactive
2,CCc1cccc2c(C(O)c3c[nH]c4ccccc34)c[nH]c12 (stereo not drawn),20.6 µM (active)
3,O=C1CC(c2cc(F)ccc2F)c2cc3c(cc2N1)CCC3 (stereo not drawn),3.14 µM (active)
4,O=C(Cc1nc2ccccc2[nH]c1=O)c1ccc(Cl)cc1,8.2 µM (active)
5,O=[N+]([O-])c1ccc(C2=NN(c3ccccc3)C(c3ccco3)C2)cc1 (stereo not drawn),1.58 µM (active)
6,O=C(NNC1=Nc2cccc3cccc1c23)c1ccc(Br)cc1,23.1 µM (active)
7,O=C(NCc1cccc(C(F)(F)F)c1)c1cccc2c1C(=O)c1ccc(N3CCC(Cc4ccccc4)CC3)cc1S2(=O)=O,18.4 µM (active)
8,Cc1cc(C(=O)N/N=C/c2ccc(C)o2)c2ccccc2n1,2.23 µM (active)
9,CCCCOc1ccc(/C=C/C2=CC(C)(C)NC(=S)N2)cc1OCC,inactive
10,Cc1ccc(/C=N/NC(=O)c2cc(-c3ccccc3)nc3ccccc23)o1,14 µM (active)
11,C(=C/c1nccc2c1[nH]c1ccccc12)/c1ccc2c(c1)OCO2,inactive
12,COc1ccccc1NC(=O)C1=C(C)Nc2nc3ccccc3n2C1c1cccs1 (stereo not drawn),1.4 µM (active)
13,COc1ccc(COn2c(=O)c(C)[n+]([O-])c3ccccc32)cc1OC,inactive
14,CCCNC(=O)c1ccccc1NC(=O)c1ccc2c(c1)NC(=O)C(C)S2 (stereo not drawn),6.27 µM (active)
15,Cc1sc2ncnc(SCC(=O)NC(C)(C)C)c2c1C,inactive
16,CC(=O)Nc1cccc(-c2ccnc3c2CC(C)(C(=O)Nc2cccc(C(C)=O)c2)O3)c1 (stereo not drawn),9.94 µM (active)
17,CCC(C)n1c(NC(=O)c2ccccc2)c(C#N)c2nc3ccccc3nc21 (stereo not drawn),18.4 µM (active)
18,CC(C)COc1ccc(C(=O)N/C(=C/c2cccc([N+](=O)[O-])c2)C(=O)O)cc1,inactive
19,Cc1ccc(-c2cc(NC=O)c3ncc(-c4cnn(C)c4)n3c2)cc1,5.59 µM (active)
20,COc1ccc(NC(=O)C2Cc3c(-c4cccc(C(C)=O)c4)ccnc3O2)cc1 (stereo not drawn),3.53 µM (active)
21,COc1ccc(/C=C2\Oc3cc(OC(=O)N4CCOCC4)ccc3C2=O)c(OC)c1,inactive

row,Compound,Potency
1,Cc1ccc(C(=O)NC2c3ccccc3-c3ccccc32)cc1,3.96 µM (active)
2,CC(C)(C)c1ccc(C(=O)C[n+]2cccc3cc(Cl)ccc32)cc1,18.4 µM (active)
3,COc1ccccc1CNC(=O)c1ccc(Nc2nc3ccccc3n3nnnc23)cc1,23.1 µM (active)
4,CCn1c(SCC(=O)c2c[nH]c3ccccc23)nnc1-c1cccs1,18.4 µM (active)
5,C=CCN1C(=O)c2ccc(C(=O)N(CC(C)C)c3c(N)n(CCCC)c(=O)[nH]c3=O)cc2C1=O,inactive
6,COc1cccc(C2=CC(c3ccccc3)n3nnnc3N2)c1 (stereo not drawn),1.98 µM (active)
7,Cc1c(C(=O)OC2CCCCC2)[nH]c2c1C(=O)CC(c1ccccc1Cl)C2 (stereo not drawn),2.06 µM (active)
8,COC(=O)/C(=C\Nc1ccc(Cl)cc1Cl)NC(=O)c1ccc(OC)cc1,3.96 µM (active)
9,Cc1cc(C)cc(NC(=S)NC(=O)C2CC2)c1,inactive
10,Cc1noc(C)c1COc1ccc(C(=O)NNC(=O)c2ccccc2)cc1,4.98 µM (active)
11,COc1ccc(C2CC(c3ccncc3)=NN2c2ccc(S(N)(=O)=O)cc2)cc1 (stereo not drawn),20.6 µM (active)
12,O=C(NC(=S)Nc1ccccc1N1CCCCC1)c1ccccc1,inactive
13,O=C(CCl)N1c2ccccc2Oc2ccc3ccccc3c21,14 µM (active)
14,O=C(CSc1ccccc1)Nc1nc2ccccc2[nH]1,8.86 µM (active)
15,O=C1/C(=C\c2cc([N+](=O)[O-])ccc2O)SC(=S)N1Cc1ccc(Cl)cc1,9.2 µM (active)
16,Cc1sc(-c2cc3c([nH]c2=O)CC(c2ccccc2)CC3=O)nc1-c1ccc(Cl)cc1 (stereo not drawn),8.2 µM (active)
17,CCOC(=O)c1c(CN(CC)CC)n(-c2ccccc2)c2ccc(O)cc12,inactive
18,CCn1c(CNC(=O)c2cc(OC)c(OC)c(OC)c2)cc2cc(C)ccc21,inactive
19,COc1ccc(NC2=CC(=O)CC(c3ccccc3)C2)c(OC)c1 (stereo not drawn),5.59 µM (active)
20,Cc1nc2c3cc(F)ccc3n(Cc3ccccc3)c2s1,6.27 µM (active)
21,C=CCNC(=S)N/N=C/c1ccc(C)cc1C,inactive

row,Compound,Potency
1,COc1ccccc1/C=N/NC(=S)Nc1cccnc1,inactive
2,CCN(Cc1ccccc1)c1ccc(/C=C(\C#N)c2ccccn2)cc1,inactive
3,Cc1nc(-c2ccc(Cl)cc2)sc1C(=O)NN,14 µM (active)
4,COc1cc(/C=N/Nc2ccc(Cl)nn2)cc(OC)c1O,inactive
5,CCOC(=O)C(C)Oc1cccc2c(=O)n(CC(=O)NCc3ccco3)ccc12 (stereo not drawn),3.14 µM (active)
6,N#C/C(=C\c1ccccc1[N+](=O)[O-])C(=O)NCc1ccccc1,inactive
7,Nc1c(C(=O)c2ccccc2)sc2nsc(SCCN3CCCC3)c12,14 µM (active)
8,CC(C)(C)C(=O)c1sc2nc(-c3cccs3)cc(C(F)(F)F)c2c1N,1.84 µM (active)
9,CCn1c(SCC(=O)Nc2cccc(O)c2)nc2c1c(=O)n(C)c(=O)n2C,inactive
10,C[n+]1cc(C(=O)N2CCCCC2)ccc1/C=C/c1c[nH]c2ccccc12,11.2 µM (active)
11,O=C1/C(=C\c2ccc(O)cc2)SC(=S)N1Cc1ccccc1,inactive
12,COc1ccccc1NC(=O)Cc1ccc(-c2ccccc2)cc1,inactive
13,Cc1ccccc1NC(=O)c1sc2nc3c(c(-c4ccco4)c2c1N)CCC3,inactive
14,Cn1nnnc1SCCNCc1cc(Br)ccc1OCc1ccccc1Cl,inactive
15,O=C(C[n+]1cccc2cc(Cl)ccc21)c1ccc2ccccc2c1,20.6 µM (active)
16,Cc1ccc(C)c2nc3sc(C(=O)N4CCOCC4)c(N)c3cc12,15.8 µM (active)
17,Cc1c(N2C(=O)/C(=C/c3ccc(N(C)C)cc3)N(C)C2=S)c(=O)n(-c2ccccc2)n1C,20.6 µM (active)
18,COc1ccc(/C=C/C=C2\NC(=S)NC2=O)cc1,inactive
19,CCOC(=O)c1cc2n(c1/N=C/N(C)C)-c1ccccc1C2=O,18.4 µM (active)
20,Cc1ccc(O)c(NC(=O)c2cc(-c3ccccc3O)no2)c1,20.6 µM (active)
21,C=C1C(=O)O[C@H]2C1CC[C@@](C)(O)C13C=CC(C)(C21)C1(C3)C(=O)O[C@@H]2C3C(C)=CCC3[C@](C)(O)C[C@H](OC(C)=O)C21 (stereo partly drawn),17.7 µM (active)
